Data published in the supplement of paper PMC9262897, “Low-cost anti-mycobacterial drug discovery using engineered E. coli” (Nature Communications, 2022).
Structures can show the parent of a compound that is named as a salt. ± gives the standard deviation of the averaged measurements.

Columns and labels:
Assay in all cases: growth (OD600 after 10 h); higher = more growth (less inhibition)
[1] = test system: E. coli TESEC Alr+ wild-type control; conditions: compound 0.1 mM; raw OD600 reference: median of DMSO wells 0.241, cell-free background 0.041
Description: (§1)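 TESEC Mtb Alr E. coli, or the Alr+ wild-type control, in 384-well plates with Prestwick library compounds at 0.1 mM and 1% DMSO, across arabinose induction levels of 1E3 to 1E7 nM. Growth is read as OD600 after 10 h at 37 °C in triplicate biological replicates.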

E. coli TESEC Mtb Alr [2] = conditions: compound 0.1 mM
Description: as §1

E. coli TESEC Mtb Asd = conditions: compound 0.1 mM
Description: (§2)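 TESEC E. coli strains in which the native enzyme is deleted and replaced by arabinose-inducible Mtb Asd, DapB, CysH or TrpD, each grown in its selective medium. Strains were screened against the Prestwick library at 0.1 mM and 1% DMSO in 384-well format at low and high arabinose induction. Growth is read as OD600 after 10 h in triplicate.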

E. coli TESEC Mtb DapB = conditions: compound 0.1 mM
Description: as §2

[3] = test system: E. coli TESEC Alr+ wild-type control; conditions: compound 0.1 mM; raw OD600 reference: median of DMSO wells 0.49, cell-free background 0.052
Description: (§3)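 TESEC Mtb Alr E. coli (ΔaraC ΔtolC ΔentC Δalr ΔdadX, arabinose-inducible Mtb Alr) or the Alr+ wild-type control strain, grown in defined M9-fructose medium without D-alanine in 96-well plates with Prestwick library compounds at 0.1 mM and 1% DMSO. Low Alr induction is 0.1 µM arabinose and high induction is 10 mM arabinose.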

E. coli TESEC Mtb Alr [4] = conditions: compound 0.1 mM; remark: listed apart in the source
Description: as §3

[5] = arabinose 1000 nM, raw OD600 reference: median of DMSO wells 0.294, cell-free background 0.041
[6] = arabinose 10000 nM, raw OD600 reference: median of DMSO wells 0.264, cell-free background 0.041
[7] = arabinose 100000 nM, raw OD600 reference: median of DMSO wells 0.201, cell-free background 0.041
[8] = arabinose 1000000 nM, raw OD600 reference: median of DMSO wells 0.193, cell-free background 0.041
[9] = arabinose 10000000 nM, raw OD600 reference: median of DMSO wells 0.146, cell-free background 0.041
[10] = arabinose induction (level): High, raw OD600 reference: median of DMSO wells 0.331, cell-free background 0.041
[11] = arabinose induction (level): Low, raw OD600 reference: median of DMSO wells 0.417, cell-free background 0.041
[12] = arabinose induction (level): High, raw OD600 reference: median of DMSO wells […], cell-free background 0.041
[13] = arabinose induction (level): Low, raw OD600 reference: median of DMSO wells 0.227, cell-free background 0.041
[14] = arabinose 100 nM, raw OD600 reference: median of DMSO wells 0.413, cell-free background 0.052
[15] = arabinose 10000000 nM, raw OD600 reference: median of DMSO wells […], cell-free background 0.052

SMILES | growth [1] | growth (E. coli TESEC Mtb Alr [2]; [5]) | growth (E. coli TESEC Mtb Alr [2]; [6]) | growth (E. coli TESEC Mtb Alr [2]; [7]) | growth (E. coli TESEC Mtb Alr [2]; [8]) | growth (E. coli TESEC Mtb Alr [2]; [9]) | growth (E. coli TESEC Mtb Asd; [10]) | growth (E. coli TESEC Mtb Asd; [11]) | growth (E. coli TESEC Mtb DapB; [12]) | growth (E. coli TESEC Mtb DapB; [13]) | growth [3] | growth (E. coli TESEC Mtb Alr [4]; [14]) | growth (E. coli TESEC Mtb Alr [4]; [15])
O=C(O)c1ccccc1C(=O)Nc1ccc(S(=O)(=O)Nc2nccs2)cc1 [Phthalylsulfathiazole] | 0.245 ± 0.0086 | 0.298 ± 0.011 | 0.266 ± 0.022 | 0.198 ± 0.02 | 0.184 ± 0.0082 | 0.166 ± 0.0046 | 0.468 ± 0.023 | 0.445 ± 0.036 | 0.212 ± 0.016 | 0.239 ± 0.01 | 0.47 ± 0.037 | 0.405 ± 0.019 | 0.333 ± 0.0071
N[C@@H]1CCCCN(c2c(F)cc3c(=O)c(C(=O)O)cn(C4CC4)c3c2Cl)C1 [Besifloxacin hydrochloride] | 0.04153 ± 0.00035 | 0.0427 ± 0.002 | 0.0401 ± 0.00026 | 0.0447 ± 0.0037 | 0.0402 ± 0.00095 | 0.0414 ± 0.0011 | 0.0501 ± 0.0019 | 0.0463 ± 0.00069 | 0.0491 ± 0.0014 | 0.0491 ± 0.001 | 0.0537 ± 0.00057 | 0.05447 ± 0.00045 | 0.053 ± 0.0011
Cc1ccc(C(=O)c2cc(O)c(O)c([N+](=O)[O-])c2)cc1 [Tolcapone] | 0.04277 ± 0.00032 | 0.0471 ± 0.0057 | 0.04323 ± 0.00038 | 0.0445 ± 0.00061 | 0.04313 ± 0.00042 | 0.0485 ± 0.00089 | 0.0527 ± 0.0018 | 0.0521 ± 0.0091 | 0.0526 | 0.0557 ± 0.0019 | 0.065 ± 0.0022 | 0.0574 ± 0.0008 | 0.0554 ± 0.00035
CCN(CC)Cc1cc(Nc2ccnc3cc(Cl)ccc23)ccc1O [Amodiaquin dihydrochloride dihydrate] | 0.16 ± 0.0068 | 0.229 ± 0.0059 | 0.269 ± 0.003 | 0.181 ± 0.0097 | 0.102 ± 0.0085 | 0.203 ± 0.0054 | 0.179 ± 0.011 | 0.387 ± 0.051 | 0.209 ± 0.017 | 0.28 ± 0.06 |  | 0.4131 ± 0.00099 | 0.322 ± 0.0054
Cc1c(Nc2ncccc2C(=O)O)cccc1C(F)(F)F [Flunixin meglumine] | 0.146 ± 0.0033 | 0.084 ± 0.007 | 0.0857 ± 0.0019 | 0.163 ± 0.005 | 0.082 ± 0.0026 | 0.127 ± 0.0028 | 0.157 ± 0.0086 | 0.125 ± 0.0096 | 0.178 ± 0.0075 | 0.187 ± 0.01 | 0.373 ± 0.034 | 0.277 ± 0.026 | 0.146 ± 0.021
CC1(C)NC(=O)N(c2ccc([N+](=O)[O-])c(C(F)(F)F)c2)C1=O [Nilutamide] | 0.216 ± 0.017 | 0.273 ± 0.0069 | 0.256 ± 0.003 | 0.189 ± 0.012 | 0.153 ± 0.0033 | 0.142 ± 0.0062 | 0.281 ± 0.1 | 0.399 ± 0.042 | 0.194 ± 0.012 | 0.252 ± 0.0066 | 0.552 ± 0.064 | 0.396 ± 0.013 | 0.295 ± 0.017
Clc1cccc(Cl)c1NC1=NCCN1 [Clonidine hydrochloride] | 0.245 ± 0.01 | 0.289 ± 0.0065 | 0.261 ± 0.0058 | 0.201 ± 0.023 | 0.173 ± 0.0049 | 0.145 ± 0.011 | 0.377 ± 0.03 | 0.422 ± 0.016 | 0.195 ± 0.012 | 0.26 ± 0.034 | 0.462 ± 0.014 | 0.407 ± 0.013 | 0.375 ± 0.017
CCCOc1cc(N)ccc1C(=O)OCCN(CC)CC [Propoxycaine hydrochloride] | 0.229 ± 0.005 | 0.289 ± 0.0076 | 0.274 ± 0.01 | 0.199 ± 0.034 | 0.22 ± 0.011 | 0.138 ± 0.0039 | 0.36 ± 0.085 | 0.376 ± 0.079 | 0.225 ± 0.0078 | 0.22 ± 0.017 | 0.487 ± 0.08 | 0.41 ± 0.0052 | 0.361 ± 0.015
